We go through 17 compounds from ChEMBL document CHEMBL1961873, “Compounds: GSK PKIS; Assays: Nanosyn kinase panel” (2012).

For one assay, the target named is T1, Ephrin type-B receptor 3 (Homo sapiens) (UniProt P54753).
T1 sequence (whole entry): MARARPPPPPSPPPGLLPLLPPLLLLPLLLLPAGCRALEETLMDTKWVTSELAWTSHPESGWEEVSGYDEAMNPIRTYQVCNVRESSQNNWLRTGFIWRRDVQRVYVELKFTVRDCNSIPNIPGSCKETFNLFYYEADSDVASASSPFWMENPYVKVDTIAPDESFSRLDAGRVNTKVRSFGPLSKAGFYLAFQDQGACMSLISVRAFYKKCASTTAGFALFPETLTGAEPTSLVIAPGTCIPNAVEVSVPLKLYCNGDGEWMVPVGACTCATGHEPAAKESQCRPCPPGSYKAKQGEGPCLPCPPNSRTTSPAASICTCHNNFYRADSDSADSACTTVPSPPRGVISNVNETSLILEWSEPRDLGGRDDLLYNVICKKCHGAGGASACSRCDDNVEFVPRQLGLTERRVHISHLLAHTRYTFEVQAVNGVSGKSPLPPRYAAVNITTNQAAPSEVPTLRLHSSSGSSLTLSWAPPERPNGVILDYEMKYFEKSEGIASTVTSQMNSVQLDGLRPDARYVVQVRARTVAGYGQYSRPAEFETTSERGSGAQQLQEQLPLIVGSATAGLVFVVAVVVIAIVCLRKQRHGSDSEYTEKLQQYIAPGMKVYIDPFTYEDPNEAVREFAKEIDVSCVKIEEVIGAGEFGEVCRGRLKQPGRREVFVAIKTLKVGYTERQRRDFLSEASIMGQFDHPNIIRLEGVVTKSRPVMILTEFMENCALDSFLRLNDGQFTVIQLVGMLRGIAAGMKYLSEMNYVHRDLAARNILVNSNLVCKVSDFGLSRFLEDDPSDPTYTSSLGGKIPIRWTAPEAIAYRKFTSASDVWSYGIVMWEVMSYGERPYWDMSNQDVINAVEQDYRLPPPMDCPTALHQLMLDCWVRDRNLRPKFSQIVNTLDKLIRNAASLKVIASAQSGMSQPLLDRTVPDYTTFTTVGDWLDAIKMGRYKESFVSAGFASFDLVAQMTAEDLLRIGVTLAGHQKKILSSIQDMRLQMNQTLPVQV
Conditions: at 0.1 µM.
As a reminder, the inhibition is the change of the read-out against control, counted positive when it falls. In the case of `COc1cc(Nc2nccc(Nc3ccc4c(C)n[nH]c4c3)n2)cc(OC)c1OC`, the inhibition is 2.52%.

On to `CC1=C(C(=O)Nc2cc(Cl)c3[nH]ncc3c2)C(c2ccc(C(F)(F)F)cc2)CC(=O)N1` (configuration not stated), for which the inhibition was 5.62%.

For `CCn1c(-c2nonc2N)nc2c(C#CC(C)(C)O)ncc(OC3CCNCC3)c21`, the inhibition came to 3.01%.

Turning to `CNC(=O)c1cccc(C#Cc2cncnc2Nc2ccc(OCc3cccc(F)c3)c(Cl)c2)c1`, the inhibition was found to be 0.65%.

As for `COc1ccc(-c2cc3c(N)ncnc3o2)cc1`, the inhibition was -1.39%.

Consider `COc1cc(/C=N/Nc2ncnc3[nH]ncc23)ccc1O`, for which the inhibition amounted to 3.99%.

Regarding `COc1cc2ncn(-c3cc(OCc4ccccc4C(F)(F)F)c(C(=O)N(C)C)s3)c2cc1OC`, the inhibition was found to be 2.32%.

On to `NS(=O)(=O)c1ccc(Nc2ncc(-c3ccccc3)o2)cc1`, for which the inhibition is 4.17%.

Another assay concerns the target T1, Ephrin type-B receptor 3 (Homo sapiens). Conditions: at 1 µM.
Regarding `CCCN(CCS(C)(=O)=O)Cc1ccc(-c2ccc3ncnc(Nc4ccc(OCc5cccc(F)c5)c(Cl)c4)c3c2)o1`, the inhibition came out at 2.17%.

As for `Cc1ccc2c(-c3ccnc(Nc4ccccc4)n3)c(-c3ccc(F)cc3)nn2n1`, the inhibition turned out to be 11.4%.

Consider `Fc1ccc(-c2cc(-c3c[nH]nc3-c3ccccn3)ccn2)cc1`, for which the inhibition came to 4.44%.

Regarding `FC(F)(F)c1cccc(-c2nn3ncccc3c2-c2ccnc(Nc3ccc4c(c3)OCCO4)n2)c1`, the inhibition was found to be 3%.

With `N#Cc1c(NC(=O)CN2CCOCC2)sc2c1CCCC2`, the inhibition came out at 4.07%.

Regarding `c1ccc(COc2ccc(Nc3ncnc4ccc(-c5ccco5)cc34)cc2)cc1`, the inhibition came out at 3.5%.

With `Fc1ccc(-c2nn3ccccc3c2-c2ccncc2)cc1`, the inhibition is 8.05%.

In the case of `Cc1cccc(Nc2ncc(-c3ccccc3)o2)c1`, the inhibition came out at 2.29%.

In the case of `COc1cc2c(cc1Nc1nc(Nc3ccsc3C(N)=O)c3cc[nH]c3n1)N(C(=O)CN(C)C)CCC2(C)C`, the inhibition is -7.19%.
